Test results as given in PubChem BioAssay (NCATS).
Results filed as inconclusive are left out. Calls of active or inactive are those of the source. The call rests on the fitted dose curve; in most records, active means well fitted curve in the direction sought with a large enough effect; inconclusive means small, poorly fitted or top-dose-only effect, or another doubt; inactive means no such curve, though single readings can be large; an effect the other way counts as inactive or inconclusive.

What was measured:
[1] = tested on: Zika virus NS2B-NS3 protease (linked construct); assay: Primary screen NINDS Rhodamine qHTS for Zika virus inhibitors (AID 1347160); further: nearly all actives have a fitted effect of over 55% in size; further: potency means the concentration at half of the fitted maximal effect
Method in brief: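 Rhodamine110-peptide cleavage (1.5 µM substrate) by 25 nM linked NS2B-NS3 enzyme at pH 8.0 (Tris, Tween 20), after 15 min RT preincubation with compounds; 15-min fluorescence change normalized to controls and Hill-fitted.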

[2] = OV-KATE Cancer Cell Toxicity qHTS against the NCATS CANVASS Library (AID 1347345); further: potency means the concentration at half of the fitted maximal effect
Method in brief: (§1)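 1000 cells/well; 4 h settle; 11-pnt titration; 72 h, 37 degrees C, 5% CO2; CellTiter-Glo, 15min RT; luminescence read.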

[3] = HPAF-II Cancer Cell Toxicity qHTS against the NCATS CANVASS Library (AID 1347346); further: nearly all actives have a fitted effect of over 55% in size; further: potency means the concentration at half of the fitted maximal effect
Method in brief: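 First, HPAF-II cells are plated (1000 cells/well) and held 4 h at 37 degrees C. Next, compounds are pin-transferred as an 11-point series. After 72 h, CellTiter-Glo is added and luminescence measured.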

[4] = UWB1.289 Cancer Cell Toxicity qHTS against the NCATS CANVASS Library (AID 1347347); further: nearly all actives have a fitted effect of over 60% in size; further: potency means the concentration at half of the fitted maximal effect
Method in brief: as §1

[5] = Panc-1005 Cancer Cell Toxicity qHTS against the NCATS CANVASS Library (AID 1347349); further: nearly all actives have a fitted effect of over 60% in size; further: potency means the concentration at half of the fitted maximal effect
Method in brief: as §1

[6] = U-118MG Cancer Cell Toxicity qHTS against the NCATS CANVASS Library (AID 1347351); further: potency means the concentration at half of the fitted maximal effect
Method in brief: as §1

[7] = COV-362 Cancer Cell Toxicity qHTS against the NCATS CANVASS Library (AID 1347352); further: potency means the concentration at half of the fitted maximal effect
Method in brief: (§2)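 First, 1000 cells go into each well and rest for 4 hours. Next, an 11-point dilution range is pinned in. Plates then incubate 72 hours before CellTiter-Glo addition and luminescence reading.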

[8] = A2780 Cisplatin Sensitive Ovarian Cancer Cell Toxicity qHTS against the NCATS CANVASS Library (AID 1347353); further: nearly all actives have a fitted effect of over 60% in size; further: potency means the concentration at half of the fitted maximal effect
Method in brief: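 Cells are plated at 750 per well and rest for 4 hours. Compounds are added across eleven concentrations, and incubated 72 hours before ATP is quantified by luminescence.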

[9] = UWB1.289-WTBRCA1 Cancer Cell Toxicity qHTS against the NCATS CANVASS Library (AID 1347354); further: potency means the concentration at half of the fitted maximal effect
Method in brief: as §2

[10] = HEK293 18hr Apoptosis Induction qHTS against the NCATS CANVASS Library (AID 1347357)
Method in brief: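 Cells seeded at 500/well in DMEM + 10% FBS. Compounds pinned, 11 concentrations. 18 h, 37 degrees C/5% CO2. Caspase-Glo 3/7 added, 15 min RT dark, luminescence read.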

[11] = HEK293 12hr Apoptosis Induction qHTS against the NCATS CANVASS Library (AID 1347361)
Method in brief: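 Cells are seeded, dosed with an 11-point compound series and incubated 12 hours. Caspase-3/7 activity is detected by luminescent DEVD-substrate reagent after 15 minutes at room temperature.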

[12] = qHTS for ATAD5 Agonist screened against the NCATS CANVASS Library (AID 1347367);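 further: luciferase reporter driven by ATAD5 which rises upon DNA damage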
Method in brief: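 HEK293T-ATAD5 luc reporter; 2000 cells/well; 5hr settle; cpd 11-pt qHTS; 16hr 37C 5% CO2 dark; viability by CellTiter-Fluor (AFC fluorescence); then luciferase luminescence, 30min RT.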

[13] = MCF7 Cancer Cell Toxicity qHTS against the NCATS CANVASS Library (AID 1347369); further: potency means the concentration at half of the fitted maximal effect
Method in brief: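 Cells seeded at 500/well, then compound pinned. Plates incubated 72 hr at 37C, 5% CO2. CellTiterGlo added; luminescence read.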

[14] = qHTS for ATAD5 Antagonist screened against the NCATS CANVASS Library (AID 1347370); further: nearly all actives have a fitted effect of over 65% in size; further: potency means the concentration at half of the fitted maximal effect
Method in brief: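 Compounds (11-point) co-dosed with 10 µM 5-FUrd for 16 h at 37 °C onto HEK293T-ATAD5 luciferase reporter cells. Viability measured by CellTiter-Fluor fluorescence, then ATAD5 reporter signal by luminescence.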

[15] = J3T Cancer Cell Toxicity qHTS against the NCATS CANVASS Library (AID 1347371)
Method in brief: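 Luminescence from CellTiterGlo, reporting cellular ATP, serves as the viability measure after 72 hr compound treatment of J3T canine glioma cells seeded at 500 cells/well.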

[16] = target: Nuclear receptor subfamily 1 group I member 3 (Homo sapiens) (UniProt Q14994); assay: qHTS for Constitutive Androstane Receptor (CAR) Agonist screened against the NCATS CANVASS Library (AID 1347373);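 further: every well also contained 1.5 µM PK11195 alongside the test compound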
Method in brief: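 Cells were plated and allowed to attach for 4hr, then dosed with compound in an 11-point series alongside 1.5uM PK11195. After 24hr at 37C, viability was measured fluorometrically and CAR-driven CYP2B6 reporter luminescence was recorded.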

[17] = qHTS for Inflammasome Signaling Inhibitors: IL-1-beta AlphaLISA screen against the NCATS CANVASS Library (AID 1347379);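 further: human THP-1 cells primed with LPS then triggered with ATP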
Method in brief: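 Secreted IL-1B from human THP-1 cells quantified by AlphaLISA 16 hr after compound addition (final up to 57.5 uM). A 1 hr compound pretreatment preceded inflammasome activation with 250 ng/mL LPS plus 1.25 mM ATP (final).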

[18] = Inflammasome Signaling qHTS Counterscreen: IL-1-beta AlphaLISA counterscreen against the NCATS CANVASS Library (AID 1347381);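 further: cell-free check with purified IL-1β in medium and no THP-1 cells; series mostly up to about 57 µM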
Method in brief: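 Purified IL-1-beta (4 pg/well) + compound, 11-pt conc. series; acceptor beads 6 ug/mL + biotin-Ab 0.6 nM final, 1 h RT; SA-donor 24 ug/ml final, 30 min dark RT; read ex 680/em 615.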

[19] = Cytotoxicity qHTS for assessment of Hepg2 cells membrane integrity screened against the NCATS CANVASS Library (AID 1347387)
Method in brief: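 Cells were seeded at 2000 per well and left overnight to attach. Compounds were pin-transferred to give 0.59 nM - 46 uM in an 11-point series and incubated 5 hr at 37C. CytoTox-ONE reagent was added and, after 10 min at room temperature, fluorescence (ex 560, em 590 nm) was read.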

[20] = Vero-766 cells viability qHTS against the NCATS CANVASS Library: Counterscreen for Zika virus inhibition assay (AID 1347394); further: nearly all actives have a fitted effect of over 60% in size; further: potency means the concentration at half of the fitted maximal effect
Method in brief: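 Vero 766, no virus; 1000 cells/well; o/n attach; cpd 11-pt; 72 h, 37C, 5% CO2; CTG luminescence; cell-free media wells = 100% inhibition.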

Measured: Potency

Sequence of Nuclear receptor subfamily 1 group I member 3 (Homo sapiens) (Q14994 whole entry, looked up): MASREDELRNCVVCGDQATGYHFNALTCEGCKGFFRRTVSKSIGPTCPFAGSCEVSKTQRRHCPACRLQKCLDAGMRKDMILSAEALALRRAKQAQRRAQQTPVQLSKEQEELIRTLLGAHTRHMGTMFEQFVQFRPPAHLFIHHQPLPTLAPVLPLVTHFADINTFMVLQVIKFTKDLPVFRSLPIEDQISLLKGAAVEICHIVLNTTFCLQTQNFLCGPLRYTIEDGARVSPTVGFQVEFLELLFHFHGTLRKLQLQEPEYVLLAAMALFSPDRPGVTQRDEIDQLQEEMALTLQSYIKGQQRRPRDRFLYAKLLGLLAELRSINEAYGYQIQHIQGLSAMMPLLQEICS

C=C[C@@]1(C)CC[C@@H]([C@H](C)C(=O)/C=C/C(C)C)O1
inactive: all assays above

O=c1cc(-c2ccc(O)cc2)oc2c([C@@H]3OC(CO)[C@H](O)[C@@H](O)[C@H]3O)c(O)cc(O)c12 (some centres undefined)
active: [1] 17.5 µM
inactive: all other assays above

COc1ccc(CCCc2cc(O)c(OC)c(O)c2)c(O)c1O
active: [1] 11 µM | [14] 11.7 µM
inactive: all other assays above

C[C@@]12CCC[C@@](C)(C(=O)O)[C@H]1C[C@@H](O)[C@]13C[C@H]4C[C@H](O[C@@]4(C)C1)[C@@H]23
active: [1] 31.1 µM
inactive: all other assays above

C=C1C[C@@]23C=CC(=O)[C@@](C)(CCC(=O)Nc4c(OC5O[C@H](CO)[C@@H](O)[C@H](O)[C@H]5O)ccc(C(=O)O)c4O)C2C[C@@H]1CC3 (some centres undefined)
active: [1] 39.2 µM
inactive: all other assays above

C[C@@H]1O[C@H](c2c(O)cc(O)c3c(=O)cc(-c4ccc(O)cc4)oc23)[C@H](O)[C@H](O)[C@H]1O
active: [1] 34.9 µM
inactive: all other assays above

CC(=O)O[C@H]1CC[C@@]2(C)C(CC[C@]3(C)C2CC=C2C4CC(C)(C)CC[C@]4(C)CC[C@]23C)C1(C)C (some centres undefined)
inactive: all assays above

CC(C)=CCC/C(C)=C/Cc1c(O)c(CC=C(C)C)c(O)c2c(=O)c3cc(O)ccc3oc12
inactive: [10] | [11] | [12] | [15] | [16] | [18] | [19]
active: [1] 9.84 µM | [2] 2.36 µM | [3] 13.3 µM | [4] 8.38 µM | [5] 14.9 µM | [6] 21.1 µM | [7] 18.8 µM | [8] 14.8 µM | [9] 14.9 µM | [13] 16.5 µM | [14] 13.2 µM | [20] 26.3 µM

C1=C2CCCN[C@@H]2[C@@H]2CCN3CCCC[C@@H]3[C@H](C1)C2
inactive: all assays above

CC1=CC[C@@]2(C[C@@H]1O)[C@@H](C(=O)O)CC[C@H]2C(C)C
inactive: all assays above

C=C1[C@H]2CC[C@@]3(C=CC(=O)[C@@](C)(CCC(=O)Nc4c(O)ccc(C(=O)O)c4O)C3C2)[C@H]1O (some centres undefined)
active: [1] 44 µM
inactive: all other assays above
